The values below come from PubChem BioAssay (Tox21).

Inconclusive results are not listed. The source made the active and inactive calls. Calls follow the shape of the full dose curve.
% is scaled to controls: 0 for no effect and ±100 for the full control effect.

This assay in a line: cAMP Responsive Elements (CRE) small molecule agonists, cell-based qHTS assay (AID 1963590). The settings on record: CRE-bla HEK293T, beta-lactamase FRET ratio, 3 h; series mostly up to 92.4 µM; activation: at the top concentration. The text has this: U.S. Tox21 Program National Center for Advancing Translational Sciences [NCATS] Division of Preclinical Innovation [DPI] U.S. Environmental Protection Agency [EPA] National Institutes of Environmental Health Sciences [NIEHS] National Toxicology Program [NTP] U.S. Food and Drug Administration [FDA] Tox21 Assay Overview: CREB (cyclic-AMP Responsive Element Binding Protein) is a cellular transcription factor. It binds to certain DNA sequences called cAMP Responsive Elements (CRE) and regulates the transcription of the genes. […] This cell line can be used to find agonists/antagonists of the cyclic AMP signaling pathway. The activation of the report gene under culture conditions can be detected by fluorescence intensity. This cell line has been used to screen the Tox21 10K compound library to identify agonists that induce oxidative stress.
Tox21 Assay Protocol Summary: CRE-bla Hek 293T cells were suspended in assay medium (DMEM containing 10% dialyzed FBS, 0.1 mM NEAA, 1 mM sodium pyruvate and 25 mM HEPES) and dispensed at 2,000 cells/5 uL /well into 1536-well black wall/clear bottom plates using a Multidrop Combi (ThermoFisher Scientific, Waltham, MA) dispenser. After the assay plates were incubated at 37 C/5% CO2 for 18 hrs, 23 nL of compounds dissolved in DMSO, positive controls or DMSO only was transferred to the assay plate by a pintool workstation (Kalypsys, San Diego, CA). After the plates were incubated at 37 C/5% CO2 for 3 hrs, 1 uL of LiveBLAzer B/G FRET substrate (Invitrogen, Carlsbad, CA) was added to each well using Bioraptr Flying Reagent Dispenser (FRD, Aurora Discovery, San Diego, CA). The plates were incubated at room temperature for 2 h.
In general terms: Quantitative high-throughput screening tests each substance at several concentrations.
For `CCCCCCCCCCOC(C)=O`, the “activation” value was 0.0609% (inactive). In the case of `O=C(Nc1ccccc1)c1ccccc1O` it was 0.977% (inactive); in that of `On1nnc2ccccc21`, -1.04% (inactive); in that of `O=C(CO)[C@@H](O)[C@H](O)[C@H](O)CO`, 0.365% (inactive). In the case of `O=S(=O)(O)c1ccc(Cl)cc1` it was -0.244% (inactive). In the case of `CN1Cc2cc(C(=O)N3CCC(C4CCNCC4)CC3)ccc2N[C@@H](CC(=O)O)C1=O` it was -0.142% [at 42.5 µM] (inactive). As to `CCCNC(C)C(=O)Nc1ccccc1C` (stereo not given), the “activation” value is -1.59% [at 42.5 µM] (inactive). For `CO[C@@H]1COCC[C@@H]1N[C@@H]1CC[C@@](C(=O)N2CCc3ncc(C(F)(F)F)cc3C2)(C(C)C)C1`, the “activation” value was -1.71% (inactive). Next, `O=C1c2ccccc2C(=O)c2cc(Cl)ccc21`: -1.41% [at 8.39 µM] (inactive); `C#CCN[C@@H]1CCc2ccccc21`: -1.27% [at 42.5 µM] (inactive); `CN(C)CCc1c[nH]c2ccc(CS(=O)(=O)N3CCCC3)cc12`: 0.426% [at 42.5 µM] (inactive). With `CCCCCCCCCCCC(C)=O`, the “activation” value was -0.807% (inactive).

Consider `Cc1ccnc2ccccc12`, for which the “activation” value was -0.132% (inactive). In the case of `NC(CS)C(=O)O` (stereo not given) it was 0.785% [at 42.5 µM] (inactive); in that of `O=C1C=CCCC1`, 0.305% (inactive); in that of `COCCCN1CCC(NC(=O)c2cc(Cl)c(N)c3c2OCC3)CC1`, 0.379% [at 42.5 µM] (inactive). In the case of `COc1cc(-c2ccc(N=C=O)c(OC)c2)ccc1N=C=O` it was 1.02% [at 42.5 µM] (inactive); in that of `O=C(O)CCNC(=O)c1ccccc1`, 0.228% [at 42.5 µM] (inactive). Next, `CC(C)CCCC(=O)O`: -0.127% (inactive); `O=C1C(=O)c2ccccc2C(O)=C1C1CCC(c2ccc(Cl)cc2)CC1` (stereo not given): 0.829% [at 42.5 µM] (inactive). In the case of `CC(=O)Nc1ccc(S(=O)(=O)Nc2cc(C)on2)cc1`, the “activation” value is 0.246% [at 42.5 µM] (inactive).

With `CN1CN(C)CN(C)C1`, the “activation” value is 0.474% (inactive).

Take `Cc1cc(C(C)(C)C)cc(C)c1CC1=NCCN1`: the “activation” value is 4.25% [at 42.5 µM] (inactive).

As for `BrCCCCCBr`, the “activation” value was 0.198% (inactive).

Consider `CCCC(C)C(=O)OCC` (stereo not given), for which the “activation” value is 1.29% (inactive). In the case of `CCN(CC)C(C)=O` it was -0.0273% (inactive); in that of `CCCCCc1ccco1`, -1.86% [at 42.5 µM] (inactive); in that of `CCOC(=O)C(C)O` (stereo not given), -0.139% (inactive). For `CCCC(=O)C(CC)Sc1ccoc1C` (stereo not given), the “activation” value is -0.18% (inactive). Next, `C=COCCCCO`: 4.35% (inactive); `[O-][n+]1cccc(/C(Cl)=N/OC[C@@H](O)CN2CCCCC2)c1`: -0.0966% [at 42.5 µM] (inactive); `O=C(CCCCC(=O)Nc1c(I)cc(I)c(C(=O)O)c1I)Nc1c(I)cc(I)c(C(=O)O)c1I`: 0.0641% [at 42.5 µM] (inactive).

For `C[C@H](CCC(=O)NCC(=O)O)[C@H]1CC[C@H]2[C@@H]3[C@H](O)C[C@@H]4C[C@H](O)CC[C@]4(C)[C@H]3C[C@H](O)[C@]12C`, the “activation” value was -0.267% (inactive). In the case of `CCN(CC)CCOC(=O)C(c1ccccc1)c1ccccc1` it was 0.947% [at 42.5 µM] (inactive). `Nc1ccc(Oc2cccc(Oc3ccc(N)cc3)c2)cc1`: the “activation” value was 9.06% (inactive).

Turning to `OCCN(CCO)CCN(CCO)CCO`, the “activation” value is -1.07% (inactive). Turning to `N#CCc1ccc(Cl)cc1Cl`, the “activation” value is 3.35% (inactive).

Take `CC(C)OC(=O)C(C(=O)OC(C)C)=C1SC=CS1`: the “activation” value was 1.66% [at 42.5 µM] (inactive). In the case of `CC(=O)Nc1cc(S(=O)(=O)O)cc2cc(S(=O)(=O)O)c(N=Nc3ccccc3)c(O)c12` it was 0.98% (inactive); in that of `C/C(=N\[Si](C)(C)C)O[Si](C)(C)C`, 0.146% (inactive).
